Results: article PMC4336329 (PLoS ONE, 2015)
Among all 310,000 compounds or so, about 14,000 (4.5%) showed an effect of 50% or more. The effect is printed as a negative number. The full list was thinned out, with strong results kept by preference.

Biological target: human ether-à-go-go-related gene (hERG) potassium channel (human, UniProt Q12809)
Assay: primary screen, population patch clamp on CHO cells stably expressing hERG; higher = less effect of the substance
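Also: peak tail current of the secondary pulse compared with the same well before compound.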

Chain of human ether-à-go-go-related gene (hERG) potassium channel (Q12809 whole entry, looked up): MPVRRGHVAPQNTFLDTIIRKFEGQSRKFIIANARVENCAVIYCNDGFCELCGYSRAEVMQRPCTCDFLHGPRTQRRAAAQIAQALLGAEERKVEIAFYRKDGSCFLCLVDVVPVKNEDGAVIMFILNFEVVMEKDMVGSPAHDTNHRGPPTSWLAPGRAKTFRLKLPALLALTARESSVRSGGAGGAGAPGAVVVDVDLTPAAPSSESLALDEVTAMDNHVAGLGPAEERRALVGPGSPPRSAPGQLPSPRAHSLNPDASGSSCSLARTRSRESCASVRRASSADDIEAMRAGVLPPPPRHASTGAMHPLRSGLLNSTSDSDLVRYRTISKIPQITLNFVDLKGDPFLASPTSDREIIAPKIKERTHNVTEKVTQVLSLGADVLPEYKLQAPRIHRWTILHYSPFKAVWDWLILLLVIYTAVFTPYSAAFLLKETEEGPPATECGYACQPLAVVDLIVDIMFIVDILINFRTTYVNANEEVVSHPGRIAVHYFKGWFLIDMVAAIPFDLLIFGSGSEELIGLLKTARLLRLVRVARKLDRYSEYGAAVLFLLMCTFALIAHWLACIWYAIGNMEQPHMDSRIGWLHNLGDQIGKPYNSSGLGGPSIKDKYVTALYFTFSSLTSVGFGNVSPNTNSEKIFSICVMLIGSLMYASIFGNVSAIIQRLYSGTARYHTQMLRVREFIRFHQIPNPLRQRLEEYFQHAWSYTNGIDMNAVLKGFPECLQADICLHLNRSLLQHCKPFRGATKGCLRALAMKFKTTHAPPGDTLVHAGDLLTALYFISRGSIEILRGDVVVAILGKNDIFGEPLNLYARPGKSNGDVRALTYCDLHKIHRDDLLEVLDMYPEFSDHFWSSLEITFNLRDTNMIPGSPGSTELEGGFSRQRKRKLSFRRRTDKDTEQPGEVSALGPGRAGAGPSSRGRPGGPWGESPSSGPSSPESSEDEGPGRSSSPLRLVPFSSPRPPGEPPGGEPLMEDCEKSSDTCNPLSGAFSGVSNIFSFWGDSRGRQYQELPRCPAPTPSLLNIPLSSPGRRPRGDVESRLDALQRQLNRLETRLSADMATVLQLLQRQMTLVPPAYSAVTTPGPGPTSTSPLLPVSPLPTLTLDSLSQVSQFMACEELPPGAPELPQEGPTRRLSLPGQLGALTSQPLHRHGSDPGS

Structure (SMILES)	hERG current change (%, negative = inhibition) at 10uM [%]
c1nc(N2CCCCC2)c2[nH]cnc2n1	9.4
Cc1ccc(Nc2nc3ccccc3n3cnnc23)cc1C	15.5
O=C(Nc1cc([N+](=O)[O-])ccc1F)C1CC1	-4.7
O=C(C1CCCN(Cc2ccc([N+](=O)[O-])cc2)C1)N1CCCCC1.O=C(O)C(=O)O (stereo not shown)	-28.4
O=C(NCC(c1ccco1)N1CCCC1)c1ccccc1F (stereo not shown)	3.76
CCOC(=O)Nc1ccc2c(c1)Sc1ccccc1N2C(=O)CCN1CCOCC1	-17.6
Cc1ccc(SCCC(=O)Nc2ccccc2Br)cc1	12.8
Cc1ccccc1NS(=O)(=O)c1cc(OCC(N)=O)c(C)cc1Cl	5.68
O=[N+]([O-])c1ccc(N=Nc2c(Cl)cc(O)cc2Cl)cc1	18.2
O=C(COC(=O)c1cc([N+](=O)[O-])ccc1N1CCOCC1)Nc1c(Cl)cccc1Cl	-5.53
COc1ccc(OC)c(NC(=O)Cn2c(CCC(=O)O)ccc2-c2ccc(C)cc2)c1	-7.22
Cc1ccc(-c2ccc(=O)n(CCC(=O)NCCN3CCCCC3C)n2)cc1 (stereo not shown)	-58.7
Cc1ccc(COC(=O)c2cc([N+](=O)[O-])ccc2N2CCOCC2)cc1	-53.7
CCC(C)CN1CCC(CO)(Cc2ccccc2Cl)CC1 (stereo not shown)	-30
O=C1N(Cc2cccnc2)C[C@@H]2C[C@@H](c3ccc4nonc4c3)N3CCC[C@@]123	-59.1
O=c1c2[nH]c3cccc(Cl)c3c2ncn1CCN1CCCCC1	-21.9
Cc1ccccc1NC(=O)Cc1nc(COC(=O)c2ccc(Cl)nc2)cs1	2.75
O=C(Nc1ccccc1-c1nnn(CC(=O)N2CCc3ccccc3C2)n1)C1CCC1	-52.8
CCc1ccccc1NC(=O)COc1ccc2oc(-c3ccc(OC)cc3)cc(=O)c2c1	5.29
CC(=O)N1CCN(C(=O)c2cc3ccccc3o2)CC1	20.1
CN(C)c1cc2c(cc1NS(=O)(=O)c1ccccc1)n(C)c(=O)n2C	10.5
COc1ccc(Cl)cc1N(CC(=O)NC1CC1)S(=O)(=O)c1ccc(C)c([N+](=O)[O-])c1	11.9

Structure (SMILES)	hERG current change (%, negative = inhibition) at 10uM [%]
Cc1c(C)c2cc3c(C)coc3cc2oc1=O	10.5
COc1ccc(CN2CCN(C3CCC3)CC2CCO)cc1C (stereo not shown)	8.14
COc1cc(CN2CCC(n3nccc3NC(=O)c3ccc4c(c3)OCO4)CC2)ccc1O	-6.7
Cc1c(NC(=O)CSc2nnnn2-c2ccc(O)cc2)c(=O)n(-c2ccccc2)n1C	-7.29
O=C(Nc1nc(-c2ccc(F)cc2)cs1)c1cccc(N2C(=O)CCC2=O)c1	9.67
CC1=C(C(=O)OCC2CCCO2)C(c2cccc(C(F)(F)F)c2)C2=C(CC(c3ccco3)CC2=O)N1 (stereo not shown)	6.09
CCn1c(SCC(=O)Nc2ccc(OC)cc2)nnc1-c1ccco1	-22.3
COCCCNC(=O)CCC(=O)Nc1ccc2nc(N3CCOCC3)cc(C)c2c1	4
CCn1nc(C)c(CN2CCC(n3nccc3NC(=O)CCCc3ccccc3)CC2)c1C	-60.1
Cn1c(=O)oc2cc(S(=O)(=O)CCC(=O)NCCc3ccccc3)ccc21	7.46
CCOc1ccc(/C(O)=C2/C(=O)C(=O)N(CCN(CC)CC)C2c2ccco2)cc1 (stereo not shown)	-10
CC1=CC=CC2=NC(=O)CC(C)(C(=O)N(CC(=O)NC3CCCC3)c3ccc(F)cc3)N12 (stereo not shown)	11.1
O=C(NC1CCCCC1)c1cc2ccccc2cc1O	-12.7
COc1cccc(NC(=O)c2cn(C)c(=O)c3cc(OC)c(OC)cc23)c1	6.54
CC(NC(=O)CCNC(=O)c1ccc(Br)cc1)c1ccc(-n2ccnc2)cc1 (stereo not shown)	-66.5
Cc1ccc2[nH]c3c(c2c1)CN(C(=O)CN1CCN(C(=O)c2ccco2)CC1)CC3	-5.97
CN1CCN(c2ccccc2NC(=O)c2cc(Br)ccc2Cl)CC1	-76.4
O=C1CN(C(=O)c2cccc([N+](=O)[O-])c2)CC(=O)N1	13.4
CCOc1cc(CN2CCCC(CO)(Cc3ccc(F)cc3F)C2)ccc1OC (stereo not shown)	-55.9
COc1ccc(C(=O)N(Cc2ccco2)Cc2cccs2)c(O)c1	-6.63
CCOC(=O)c1nn(-c2ccc(C)cc2)c(C)c1C(C)=O	4.57
